About 79,000 compounds went through this panel and 15% of them were active in at least one assay; those are over-represented in the sample as a whole. Active and inactive are the calls of the source. Rule as the data show it: active = growth inhibition above about 70%; inactive = the rest.
How the values were obtained:
[1] = NCI Yeast Anticancer Drug Screen. Data for the rad52 strain (AID 147);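 also: 0% = growth of vehicle-treated control cultures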; details: S. cerevisiae rad52 mutant growth inhibition, hits give high values
In short: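 Screen used a yeast mutant impaired in DNA repair. After compound exposure, growth was measured. Values reflect inhibition compared with vehicle-treated cells.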

[2] = NCI Yeast Anticancer Drug Screen. Data for the wt1 strain (AID 149);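 also: 0% = growth of vehicle-treated wt1 cultures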; details: S. cerevisiae wt1 strain (SPY 50644) growth inhibition, hits give high values
In short: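 Using yeast strain wt1, compound-induced growth inhibition was determined against vehicle-treated cultures.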

[3] = NCI Yeast Anticancer Drug Screen. Data for the rad50EPP+ strain (AID 151);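 also: 0% = growth of vehicle-treated control cultures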; details: S. cerevisiae rad50 mutant strain, hits give high values
In short: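 Exposing the rad50EPP+ strain to each compound, growth was compared with vehicle-only cultures to give inhibition.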

[4] = NCI Yeast Anticancer Drug Screen. Data for the mgt1 strain (AID 153); details: S. cerevisiae mgt1 mutant growth inhibition, hits give high values
In short: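 Genetically defined yeast (mgt1) treated with compound; inhibition of growth expressed against vehicle-treated controls.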

[5] = NCI Yeast Anticancer Drug Screen. Data for the rad50 strain (AID 155);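 also: 0% = growth of vehicle-only cultures of the same strain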; details: S. cerevisiae rad50 strain growth inhibition, hits give high values
In short: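 Relative growth inhibition (compound vs vehicle) was measured in yeast with a defined repair-gene alteration.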

[6] = NCI Yeast Anticancer Drug Screen. Data for the mec2-1 strain (AID 157); details: S. cerevisiae mec2-1 strain, hits give high values
In short: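 Readout is yeast growth inhibition, normalised to vehicle-treated controls, in the mec2-1 strain exposed to compound.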

[7] = NCI Yeast Anticancer Drug Screen. Data for the rad14 strain (AID 159);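 also: 0% = growth of vehicle-treated control cultures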; details: S. cerevisiae rad14 strain growth inhibition, hits give high values
In short: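 Screen for anticancer potential: a yeast strain altered in DNA damage repair is grown with compound, and reduced growth is quantified against vehicle controls.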

[8] = NCI Yeast Anticancer Drug Screen. Data for the sgs1 mgt1 strain (AID 161);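 also: 0% = growth of cultures given vehicle only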; details: S. cerevisiae sgs1 mgt1 strain, hits give high values
In short: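 Percent growth inhibition was derived by comparing compound-exposed mutant yeast with vehicle-exposed cultures. The strain carries alterations in DNA damage repair.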

[9] = NCI Yeast Anticancer Drug Screen. Data for the CLN2oe strain (AID 163);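 also: 0% = growth of vehicle-only control cultures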; details: S. cerevisiae CLN2oe strain, hits give high values
In short: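 Values reflect how much compound exposure reduced yeast growth, referenced to vehicle-exposed cells. Assay organism is a strain with a defined genetic change affecting cell-cycle control.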

[10] = NCI Yeast Anticancer Drug Screen. Data for the cln2 rad14 strain (AID 165);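 also: 0% = growth equal to vehicle treated cultures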; details: S. cerevisiae cln2 rad14 strain, hits give high values
In short: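 Relative to vehicle controls, growth inhibition of compound-treated cln2 rad14 yeast was recorded.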

[11] = NCI Yeast Anticancer Drug Screen. Data for the bub3 strain (AID 167); details: S. cerevisiae bub3 mutant strain, hits give high values
In short: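 Screening used yeast with an engineered genetic alteration affecting cell cycle control. Compound-exposed cultures were compared with vehicle cultures, and reduced growth was taken as inhibition.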

[12] = NCI Yeast Anticancer Drug Screen. Data for the mlh1 strain (AID 171);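 also: 0% = growth of vehicle-treated control cultures of the same strain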; details: S. cerevisiae mlh1 strain growth inhibition, hits give high values
In short: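 Steps: expose the defined-mutant yeast strain to compound; expose a parallel culture to vehicle; measure growth; express compound effect as inhibition relative to the vehicle culture.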

[13] = NCI Yeast Anticancer Drug Screen. Data for the sgs1 strain (AID 173);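 also: 0% = growth of vehicle-only control cultures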; details: S. cerevisiae sgs1 mutant, hits give high values
In short: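 Treat defined-mutant yeast with compound; measure growth; calculate inhibition relative to vehicle-treated cells.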

[14] = NCI Yeast Anticancer Drug Screen. Data for the mlh1 rad18 strain (AID 175); details: S. cerevisiae mlh1 rad18 strain growth inhibition, hits give high values
In short: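 Test agents were incubated with a yeast strain of defined genotype (DNA damage repair defect). Inhibition of growth was derived by comparison with vehicle-exposed cultures.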

[15] = NCI Yeast Anticancer Drug Screen. Data for the rad18 strain (AID 177); details: S. cerevisiae rad18 mutant growth inhibition, hits give high values
In short: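 A genetically defined yeast mutant impaired in DNA damage repair was treated with test compounds, then its growth was measured against cultures receiving vehicle alone.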

[16] = at 5.0 µM (retest, dose inferred, filed as 0.5)
[17] = at 50.0 µM (retest, dose inferred, filed as 5.0)

Measured: growth inhibition

CCOC(=S)SSSC(=S)OCC
inactive: [1]; at 1.2 µM 4% | [1]; at 3.7 µM 17% | [2]; at 1.2 µM -3% | [2]; at 3.7 µM 3% | [2]; at 11.0 µM 31% | [3]; at 1.2 µM 18% | [3]; at 3.7 µM 51% | [4]; at 1.2 µM -1% | [4]; at 3.7 µM 6% | [4]; at 11.0 µM 31% | [4]; at 100.0 µM 56% | [5]; at 1.2 µM 7% | [5]; at 3.7 µM 19% | [5]; [16] 43% | [5]; at 50.0 µM 29.6% | [6]; at 1.2 µM -6% | [6]; at 3.7 µM -5% | [6]; at 11.0 µM 20% | [6]; at 50.0 µM 19.4% | [7]; at 1.2 µM 0% | [7]; at 3.7 µM 5% | [7]; at 11.0 µM 40% | [8]; [16] 9% | [8]; at 50.0 µM 41.2% | [9]; at 1.2 µM -2% | [9]; at 3.7 µM -1% | [9]; at 11.0 µM 18% | [9]; at 33.0 µM 57% | [10]; [16] 1% | [10]; at 50.0 µM -2.7% | [11]; at 1.2 µM -5% | [11]; at 3.7 µM -4% | [11]; [16] -3% | [11]; at 11.0 µM 36% | [11]; at 50.0 µM 50.4% | [12]; at 1.2 µM 3% | [12]; at 3.7 µM 7% | [12]; at 11.0 µM 41% | [13]; at 1.2 µM 0% | [13]; at 3.7 µM 9% | [13]; at 11.0 µM 56% | [14]; [16] 55% | [14]; at 50.0 µM 27.2% | [15]; at 1.2 µM 0% | [15]; at 3.7 µM 8% | [15]; at 11.0 µM 56%
active: [1]; at 11.0 µM 70% | [1]; at 33.0 µM 97% | [1]; at 100.0 µM 99% | [2]; at 33.0 µM 88% | [2]; at 100.0 µM 99% | [3]; at 11.0 µM 93% | [3]; at 33.0 µM 99% | [3]; at 100.0 µM 99% | [4]; at 33.0 µM 96% | [5]; at 11.0 µM 76% | [5]; at 33.0 µM 99% | [5]; [17] 99% | [5]; at 100.0 µM 99% | [6]; [16] 87% | [6]; at 33.0 µM 91% | [6]; [17] 100% | [6]; at 100.0 µM 99% | [7]; at 33.0 µM 96% | [7]; at 100.0 µM 99% | [8]; [17] 99% | [9]; at 100.0 µM 95% | [10]; [17] 92% | [11]; at 33.0 µM 95% | [11]; [17] 99% | [11]; at 100.0 µM 99% | [12]; at 33.0 µM 95% | [12]; at 100.0 µM 99% | [13]; at 33.0 µM 98% | [13]; at 100.0 µM 99% | [14]; [17] 99% | [15]; at 33.0 µM 98% | [15]; at 100.0 µM 99%

O=C(CCCN1CCC(Nc2ccc(F)cc2)(c2nnnn2C2CCCCC2)CC1)c1ccc(F)cc1
inactive: [1]; at 1.2 µM 14% | [1]; at 3.7 µM 2% | [1]; at 11.0 µM 19% | [1]; at 33.0 µM 24% | [2]; at 1.2 µM -81% | [2]; at 3.7 µM -5% | [2]; at 11.0 µM -11% | [2]; at 33.0 µM -11% | [3]; at 1.2 µM 0% | [3]; at 3.7 µM 0% | [3]; at 11.0 µM 1% | [3]; at 33.0 µM 4% | [3]; at 100.0 µM 25% | [4]; at 1.2 µM -2% | [4]; at 3.7 µM -3% | [4]; at 11.0 µM -6% | [4]; at 33.0 µM 2% | [5]; at 1.2 µM -5% | [5]; at 3.7 µM -7% | [5]; [16] 1% | [5]; at 11.0 µM -9% | [5]; at 33.0 µM -5% | [5]; [17] 37% | [5]; at 50.0 µM 11.7% | [6]; at 1.2 µM -7% | [6]; at 3.7 µM -8% | [6]; [16] 3% | [6]; at 11.0 µM -17% | [6]; at 33.0 µM -5% | [6]; [17] 12% | [6]; at 50.0 µM 27.1% | [7]; at 1.2 µM -5% | [7]; at 3.7 µM -8% | [7]; at 11.0 µM -10% | [7]; at 33.0 µM 9% | [8]; [16] -4% | [8]; [17] 31% | [8]; at 50.0 µM 50.3% | [9]; at 1.2 µM -8% | [9]; at 3.7 µM -10% | [9]; at 11.0 µM -7% | [9]; at 33.0 µM 31% | [10]; [16] 65% | [10]; [17] 50% | [10]; at 50.0 µM 35.7% | [11]; at 1.2 µM -2% | [11]; at 3.7 µM -4% | [11]; [16] -13% | [11]; at 11.0 µM -6% | [11]; at 33.0 µM 22% | [11]; at 50.0 µM 32.9% | [12]; at 1.2 µM -3% | [12]; at 3.7 µM -6% | [12]; at 11.0 µM -8% | [12]; at 33.0 µM -6% | [13]; at 1.2 µM -1% | [13]; at 3.7 µM -1% | [13]; at 11.0 µM -4% | [13]; at 33.0 µM 7% | [14]; [16] -3% | [14]; [17] 41% | [15]; at 1.2 µM 3% | [15]; at 3.7 µM 0% | [15]; at 11.0 µM 14% | [15]; at 33.0 µM 17%
active: [1]; at 100.0 µM 98% | [2]; at 100.0 µM 89% | [4]; at 100.0 µM 98% | [5]; at 100.0 µM 97% | [6]; at 100.0 µM 99% | [7]; at 100.0 µM 85% | [9]; at 100.0 µM 99% | [11]; [17] 80% | [11]; at 100.0 µM 99% | [12]; at 100.0 µM 98% | [13]; at 100.0 µM 98% | [14]; at 50.0 µM 77.8% | [15]; at 100.0 µM 99%
